Results taken from PubChem BioAssay (EPA / NIEHS).
Inconclusive results are not listed. Calls of active or inactive are those of the source. How the source made its calls: active means hit-call score of the fitted dose curve at least 0.9, where 1 is the maximum; inconclusive means response in the unintended direction; inactive means score below 0.9.

molecular target: human Casein Kinase 1-delta (CK1D), CSNK1D (gene 1453) (UniProt P48730); experiment: NVS_ENZ_hCK1D: NovaScreen (NVS) Enzymatic Assay for human Casein Kinase 1-delta (CK1D) (AID 2283148)
Method in brief: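 Recombinant human CK1-delta, cell-free; fluorescent substrate with electrophoretic mobility-shift separation of product, read 1 h after dosing. Single 25 uM duplicate screen, then concentration-response up to 50 uM; loss of signal vs DMSO.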

Chain of human Casein Kinase 1-delta (CK1D), CSNK1D (gene 1453) (P48730 whole entry, looked up): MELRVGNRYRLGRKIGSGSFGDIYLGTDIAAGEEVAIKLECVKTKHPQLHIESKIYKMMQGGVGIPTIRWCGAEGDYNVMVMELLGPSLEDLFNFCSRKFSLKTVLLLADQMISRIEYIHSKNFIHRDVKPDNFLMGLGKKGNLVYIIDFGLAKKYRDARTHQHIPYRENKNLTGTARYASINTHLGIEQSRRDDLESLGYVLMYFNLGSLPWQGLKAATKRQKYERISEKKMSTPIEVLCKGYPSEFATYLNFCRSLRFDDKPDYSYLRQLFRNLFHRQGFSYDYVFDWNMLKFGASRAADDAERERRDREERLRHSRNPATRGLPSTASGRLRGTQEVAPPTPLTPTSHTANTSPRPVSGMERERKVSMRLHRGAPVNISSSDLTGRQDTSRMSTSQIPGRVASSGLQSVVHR

AC50, active:
COc1cc(C(=O)NC2CCN(C)CC2)ccc1Nc1ncc2c(n1)N(C1CCCC1)CC(F)(F)C(=O)N2C 18.1 µM, Oc1ccc2ccccc2c1 24.1 µM, c1ccc2n[nH]nc2c1 25 µM

outcome, inactive:
c1ccc2ccccc2c1, O=C1c2ccccc2C(=O)N1CCc1noc(-c2ccc(CN3CCCCCC3)s2)n1, O=C(Nc1ccc(Cl)cc1)Nc1ccc(Cl)c(Cl)c1, CCN(Cc1cccc(S(=O)(=O)O)c1)c1ccc(C(=C2C=CC(=[N+](CC)Cc3cccc(S(=O)(=O)O)c3)C=C2)c2ccccc2S(=O)(=O)[O-])cc1, CC/C(=C(/CC)c1ccc(O)cc1)c1ccc(O)cc1, O=C(O)Cc1cc(I)c(Oc2ccc(O)c(I)c2)c(I)c1, O=CCCCC=O, CC(=O)N1CCN(c2ccc(OC[C@H]3CO[C@](Cn4ccnc4)(c4ccc(Cl)cc4Cl)O3)cc2)CC1, CN(C[C@@H](CC[N+]12CCC(C3CCCCC3)(CC1)CC2)c1ccc(Cl)c(Cl)c1)C(=O)c1cc(C(F)(F)F)cc(C(F)(F)F)c1
